Results on eight molecules are retold here after PubChem BioAssay (NCI).

Among the test systems are SK-MEL-2 melanoma; EKVX NSCLC; SN12C renal; UO-31 renal; TK-10 renal; ACHN renal; CAKI-1 renal; A498 renal; CCRF-CEM leukemia; MOLT-4 leukemia; SR leukemia; RPMI-8226 leukemia; OVCAR-8 ovarian; OVCAR-5 ovarian; SK-OV-3 ovarian; IGROV1 ovarian; OVCAR-3 ovarian; HS 578T breast; NCI/ADR-RES ovarian; OVCAR-4 ovarian.
Common to all, as to experiment: NCI-60 one-dose screen, 48 h (100 = growth as untreated, 0 = no growth, -100 = all killed)
Holding throughout (conditions): 10 µM unless noted

The panel holds about 83,000 compounds, 20% with a hit somewhere; the sample as a whole holds those more often.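 48-hour exposure, single concentration, 96-well plates; percent growth endpoint where 0 means no net growth. Active: below 10.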 A number with no mark means an inactive call. Activity calls are given as the source filed them.

Take `CCCCCCCC/C=C/CCCCCCCC1=NCC[N+]1(CCO)CCO`: the growth with SK-MEL-2 melanoma is 102%; in the assay with EKVX NSCLC it was 76.4%; in the assay on SN12C renal, 76%; in the assay on UO-31 renal, 65.4%; in the assay on TK-10 renal, 41.2%; with ACHN renal it was 82.2%. Further, the growth with CAKI-1 renal was 52.5%; with A498 renal it was 73.4%; in the assay on CCRF-CEM leukemia, 31.4%; in the assay on MOLT-4 leukemia, 41.7%; in the assay on SR leukemia it was 17.4%; in the assay with RPMI-8226 leukemia, 38.6%. Moreover, the growth in the assay on OVCAR-8 ovarian was 80.6%; in the assay with OVCAR-5 ovarian, 77.5%; in the assay on SK-OV-3 ovarian it was 88%; in the assay with IGROV1 ovarian, -8.63% (active); with OVCAR-3 ovarian, 59.9%; with HS 578T breast, 88.6%. The growth in the assay on NCI/ADR-RES ovarian was 94.9%.

For the molecule `O=C1c2ccccc2C2(c3ccc(O)cc3)c3ccccc3Oc3cccc1c32` (stereo not given), the growth in the assay on SK-MEL-2 melanoma is 25.4%; in the assay with EKVX NSCLC, 45.7%; in the assay on SN12C renal it was 37.5%; in the assay with UO-31 renal it was 45.7%; in the assay on TK-10 renal it was 84.3%; with ACHN renal, 43.4%. Further, the growth in the assay on CAKI-1 renal is 45.9%; in the assay on A498 renal it was 47.1%; in the assay with CCRF-CEM leukemia, 14.8%; in the assay with MOLT-4 leukemia, 24.8%; in the assay with SR leukemia, 9.2% (active); in the assay on RPMI-8226 leukemia, 17.8%. Besides, the growth in the assay with OVCAR-5 ovarian was 30.7%; in the assay with OVCAR-4 ovarian it was 86.9%; in the assay with SK-OV-3 ovarian, 25.7%; in the assay on IGROV1 ovarian, 59.9%; in the assay with OVCAR-3 ovarian it was 11.2%; with HS 578T breast it was 25.8%. Further, the growth with NCI/ADR-RES ovarian was 11.1%.

As to `COc1ccc(OC)c(/C=C2\COc3ccc(O)cc3C2=O)c1`, the growth in the assay with SK-MEL-2 melanoma is 100%; with EKVX NSCLC, 103%; in the assay with SN12C renal, 84.1%; in the assay with UO-31 renal, 86.6%; in the assay on TK-10 renal, 97%; in the assay with ACHN renal it was 78.9%. Further, the growth was 95.7% in the assay on CAKI-1 renal; 100% in the assay on A498 renal; 5.83% (active) in the assay with CCRF-CEM leukemia; 64.9% in the assay with MOLT-4 leukemia; 11.8% in the assay with SR leukemia; 100% in the assay with OVCAR-8 ovarian. The growth in the assay on OVCAR-5 ovarian is 98.7%; with OVCAR-4 ovarian, 117%; in the assay on SK-OV-3 ovarian, 102%; in the assay with IGROV1 ovarian, 97.9%; with OVCAR-3 ovarian it was 102%; with HS 578T breast it was 95.6%. Moreover, the growth with NCI/ADR-RES ovarian was 100%.

As to `CC(=O)c1ccc2c(c1)CCN2`, the growth with SK-MEL-2 melanoma is 104%; in the assay with EKVX NSCLC, 117%; with SN12C renal, 96.7%; in the assay with UO-31 renal, 94.2%; in the assay with TK-10 renal, 98.1%; with ACHN renal, 100%. The growth in the assay with CAKI-1 renal was 111%; with A498 renal, 117%; with CCRF-CEM leukemia, 94.9%; in the assay with MOLT-4 leukemia, 94.2%; with SR leukemia, 93.4%; in the assay on RPMI-8226 leukemia, 94.7%. Also, the growth was 99.5% with OVCAR-8 ovarian; 101% in the assay with OVCAR-5 ovarian; 99.9% in the assay with SK-OV-3 ovarian; 117% in the assay with IGROV1 ovarian; 124% in the assay with OVCAR-3 ovarian; 110% with NCI/ADR-RES ovarian.

On to `O=C(/C=C/c1ccccc1)c1ccc2ccccc2c1`, for which the growth in the assay with SK-MEL-2 melanoma is 98.4%; in the assay with EKVX NSCLC, 86.7%; in the assay with SN12C renal, 99.7%; in the assay on UO-31 renal, 73.9%; in the assay on TK-10 renal, 44.4%; in the assay on ACHN renal, 16.2%. Besides, the growth in the assay with CAKI-1 renal was 83.9%; in the assay on A498 renal, 93.5%; with CCRF-CEM leukemia it was 23%; with MOLT-4 leukemia, 74.5%; in the assay on SR leukemia, 48.1%; in the assay with OVCAR-8 ovarian, 100%. Also, the growth with OVCAR-5 ovarian is 106%; with OVCAR-4 ovarian, 97%; in the assay with SK-OV-3 ovarian it was 103%; with IGROV1 ovarian, 76.2%; with HS 578T breast, 145%; in the assay with NCI/ADR-RES ovarian, 101%.

`CNC(=O)c1c(NC(=O)c2ccc(C(C)(C)C)cc2)sc2c1CCC(=O)C2`: the growth in the assay with SK-MEL-2 melanoma was -2.66% (active); in the assay on EKVX NSCLC, 14.6%; in the assay with SN12C renal, 7.81% (active); in the assay with UO-31 renal, -95.5% (active); in the assay on TK-10 renal it was 40%; in the assay on ACHN renal it was -45.9% (active). The growth with CAKI-1 renal is -14.3% (active); in the assay with A498 renal, 12.6%; in the assay on CCRF-CEM leukemia, 1.79% (active); in the assay with MOLT-4 leukemia, 2.3% (active); in the assay on RPMI-8226 leukemia, -20.6% (active); in the assay on OVCAR-8 ovarian it was 15.7%. Further, the growth was 9.12% (active) in the assay with OVCAR-5 ovarian; -66.4% (active) in the assay on OVCAR-4 ovarian; 0.618% (active) in the assay on SK-OV-3 ovarian; 4.71% (active) with IGROV1 ovarian; -21.4% (active) in the assay with OVCAR-3 ovarian; 24.2% with HS 578T breast. For the same molecule, in the assay with NCI/ADR-RES ovarian, the growth was 8.75% (active).

With `CS(=O)(=O)c1ccc(-c2nc3cc(Cl)ccc3n2CC(=O)N/N=C/c2ccc(Cl)cc2)cc1`, the growth was 44.3% with SK-MEL-2 melanoma; 72.1% in the assay on EKVX NSCLC; 69.3% with SN12C renal; 77.8% with UO-31 renal; 81.7% with TK-10 renal; 61.5% in the assay with ACHN renal. The growth in the assay on CAKI-1 renal was 71.3%; with A498 renal it was 68.4%; in the assay with CCRF-CEM leukemia, 19.9%; with MOLT-4 leukemia, 12.6%; in the assay with RPMI-8226 leukemia, -17.2% (active); in the assay with OVCAR-8 ovarian it was 43.6%. Further, the growth in the assay on OVCAR-5 ovarian is 77.4%; with OVCAR-4 ovarian, 60.1%; with SK-OV-3 ovarian it was 65.8%; in the assay on IGROV1 ovarian it was 55.6%; in the assay on OVCAR-3 ovarian, 46.5%; in the assay on HS 578T breast it was 19.2%. For the same molecule, the growth in the assay on NCI/ADR-RES ovarian was 92.8%.

Take `CCOc1cc(N)ccc1C(=O)NCCCN(CC)CC`: the growth in the assay with SK-MEL-2 melanoma was 102%; in the assay on EKVX NSCLC, 106%; in the assay on SN12C renal, 98.5%; with UO-31 renal, 75.8%; in the assay on TK-10 renal, 108%; in the assay on ACHN renal, 94.6%. In addition, the growth was 95.2% in the assay on CAKI-1 renal; 66.5% in the assay with A498 renal; -13.6% (active) with CCRF-CEM leukemia; 26.3% in the assay on MOLT-4 leukemia; 95.9% in the assay with RPMI-8226 leukemia; 118% in the assay with OVCAR-8 ovarian. For the same molecule, the growth in the assay on OVCAR-5 ovarian is 93.9%; with OVCAR-4 ovarian it was 109%; with SK-OV-3 ovarian, 110%; in the assay with IGROV1 ovarian, 96.5%; in the assay on OVCAR-3 ovarian, 105%; with HS 578T breast it was 99.1%. For the same molecule, in the assay with NCI/ADR-RES ovarian, the growth is 94.2%.
